For some assays here: Targets with a hit are over-represented here; the source holds about 7,900 in all. For some assays here: About 0.6% of all pairs of compound and target were hits. A number with no mark means an inactive call. For some assays here: About 8,800 targets were measured; listed, in parts, are those with a hit and a random draw of the rest. For some assays here: About 0.5% of all pairs of compound and target were hits.

Chain of UniProt Q96BM9 (Q96BM9 whole entry, looked up): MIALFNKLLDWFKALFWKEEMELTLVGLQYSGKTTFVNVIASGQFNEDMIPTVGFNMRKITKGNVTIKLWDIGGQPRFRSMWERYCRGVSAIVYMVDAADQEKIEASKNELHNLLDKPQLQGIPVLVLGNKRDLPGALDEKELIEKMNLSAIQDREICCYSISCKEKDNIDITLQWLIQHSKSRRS
Chain of UniProt Q8N6T3 (Q8N6T3 whole entry, looked up): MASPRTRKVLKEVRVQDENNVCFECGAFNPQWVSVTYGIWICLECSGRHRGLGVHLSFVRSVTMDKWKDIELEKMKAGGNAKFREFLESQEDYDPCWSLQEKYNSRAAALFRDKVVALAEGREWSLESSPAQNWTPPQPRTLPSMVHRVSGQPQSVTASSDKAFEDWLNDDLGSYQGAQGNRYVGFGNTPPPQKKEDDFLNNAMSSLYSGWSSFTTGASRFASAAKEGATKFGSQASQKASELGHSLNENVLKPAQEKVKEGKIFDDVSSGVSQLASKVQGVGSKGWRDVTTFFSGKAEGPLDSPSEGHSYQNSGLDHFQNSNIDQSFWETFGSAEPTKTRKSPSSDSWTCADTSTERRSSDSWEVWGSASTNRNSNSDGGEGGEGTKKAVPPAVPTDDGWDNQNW
Chain of UniProt Q13686 (Q13686 whole entry, looked up): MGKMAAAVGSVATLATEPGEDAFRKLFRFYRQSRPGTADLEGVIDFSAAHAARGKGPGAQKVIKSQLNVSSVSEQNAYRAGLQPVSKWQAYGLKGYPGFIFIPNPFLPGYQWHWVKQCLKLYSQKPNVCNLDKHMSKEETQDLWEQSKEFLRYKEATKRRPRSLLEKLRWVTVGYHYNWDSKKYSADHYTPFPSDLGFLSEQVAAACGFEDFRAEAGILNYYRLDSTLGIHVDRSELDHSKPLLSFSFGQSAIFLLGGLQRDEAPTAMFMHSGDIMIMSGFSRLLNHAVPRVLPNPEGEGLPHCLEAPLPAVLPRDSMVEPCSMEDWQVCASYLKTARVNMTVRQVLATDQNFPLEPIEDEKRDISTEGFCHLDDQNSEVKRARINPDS
Chain of UniProt Q9Y303 (Q9Y303 whole entry, looked up): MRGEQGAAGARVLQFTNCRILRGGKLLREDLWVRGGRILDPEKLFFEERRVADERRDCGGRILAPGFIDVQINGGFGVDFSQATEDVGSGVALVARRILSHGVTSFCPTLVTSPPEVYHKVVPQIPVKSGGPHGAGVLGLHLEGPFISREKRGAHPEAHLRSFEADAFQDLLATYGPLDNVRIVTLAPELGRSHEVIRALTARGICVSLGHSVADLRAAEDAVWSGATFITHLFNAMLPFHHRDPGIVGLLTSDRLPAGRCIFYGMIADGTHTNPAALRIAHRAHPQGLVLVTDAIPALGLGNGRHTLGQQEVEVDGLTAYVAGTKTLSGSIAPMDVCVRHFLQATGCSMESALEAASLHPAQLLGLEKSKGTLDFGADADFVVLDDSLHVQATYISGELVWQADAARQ
Chain of UniProt O00116 (O00116 whole entry, looked up): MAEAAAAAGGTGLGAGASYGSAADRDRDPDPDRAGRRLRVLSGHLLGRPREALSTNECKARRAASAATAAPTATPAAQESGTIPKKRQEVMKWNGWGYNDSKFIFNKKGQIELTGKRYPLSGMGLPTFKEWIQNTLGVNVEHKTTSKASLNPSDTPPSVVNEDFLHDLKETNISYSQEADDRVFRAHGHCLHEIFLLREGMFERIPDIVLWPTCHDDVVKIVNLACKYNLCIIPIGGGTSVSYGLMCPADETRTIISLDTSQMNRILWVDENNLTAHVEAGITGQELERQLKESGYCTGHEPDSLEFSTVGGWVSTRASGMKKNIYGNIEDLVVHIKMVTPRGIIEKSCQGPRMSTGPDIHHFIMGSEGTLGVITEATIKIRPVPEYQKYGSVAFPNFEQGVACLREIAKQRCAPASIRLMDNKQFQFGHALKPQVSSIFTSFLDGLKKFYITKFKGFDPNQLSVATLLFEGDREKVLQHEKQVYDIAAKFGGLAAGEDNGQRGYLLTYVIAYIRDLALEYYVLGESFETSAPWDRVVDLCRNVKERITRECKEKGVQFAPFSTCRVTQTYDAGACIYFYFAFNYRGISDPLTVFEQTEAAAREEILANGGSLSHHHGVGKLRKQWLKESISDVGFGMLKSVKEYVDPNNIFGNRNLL
Chain of UniProt Q9UPW5 (Q9UPW5 whole entry, looked up): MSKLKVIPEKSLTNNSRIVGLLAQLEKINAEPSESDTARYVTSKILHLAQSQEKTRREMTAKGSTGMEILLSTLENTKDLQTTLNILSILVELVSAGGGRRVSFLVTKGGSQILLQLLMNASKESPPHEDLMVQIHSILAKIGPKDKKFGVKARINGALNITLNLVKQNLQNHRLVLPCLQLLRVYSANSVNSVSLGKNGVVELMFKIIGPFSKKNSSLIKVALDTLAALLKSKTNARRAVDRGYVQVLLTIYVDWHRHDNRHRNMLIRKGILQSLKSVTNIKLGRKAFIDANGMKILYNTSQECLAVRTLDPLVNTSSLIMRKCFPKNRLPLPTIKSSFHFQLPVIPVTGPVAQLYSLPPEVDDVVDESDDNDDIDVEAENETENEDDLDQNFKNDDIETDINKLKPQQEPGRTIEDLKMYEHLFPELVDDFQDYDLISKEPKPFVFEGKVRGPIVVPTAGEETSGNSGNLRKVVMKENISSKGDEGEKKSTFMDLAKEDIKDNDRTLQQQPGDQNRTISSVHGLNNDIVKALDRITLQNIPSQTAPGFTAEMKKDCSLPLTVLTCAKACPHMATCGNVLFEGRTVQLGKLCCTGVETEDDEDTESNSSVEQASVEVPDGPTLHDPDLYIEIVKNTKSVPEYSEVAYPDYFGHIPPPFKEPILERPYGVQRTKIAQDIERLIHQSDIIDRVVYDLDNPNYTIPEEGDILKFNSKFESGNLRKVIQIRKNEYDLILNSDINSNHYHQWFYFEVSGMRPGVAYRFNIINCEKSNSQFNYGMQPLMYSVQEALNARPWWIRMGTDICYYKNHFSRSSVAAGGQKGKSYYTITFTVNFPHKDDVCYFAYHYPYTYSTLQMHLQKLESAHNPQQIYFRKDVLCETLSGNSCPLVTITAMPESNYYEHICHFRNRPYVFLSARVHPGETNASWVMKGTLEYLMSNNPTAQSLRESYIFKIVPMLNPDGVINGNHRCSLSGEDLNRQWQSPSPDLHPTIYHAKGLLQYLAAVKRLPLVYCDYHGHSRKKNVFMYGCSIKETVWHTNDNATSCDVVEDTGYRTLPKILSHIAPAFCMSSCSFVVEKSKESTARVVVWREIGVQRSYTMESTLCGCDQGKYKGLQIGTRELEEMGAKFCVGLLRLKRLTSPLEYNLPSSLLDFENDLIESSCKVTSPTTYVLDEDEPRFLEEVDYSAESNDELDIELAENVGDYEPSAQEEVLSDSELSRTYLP
Chain of UniProt Q2VPB7 (Q2VPB7 whole entry, looked up): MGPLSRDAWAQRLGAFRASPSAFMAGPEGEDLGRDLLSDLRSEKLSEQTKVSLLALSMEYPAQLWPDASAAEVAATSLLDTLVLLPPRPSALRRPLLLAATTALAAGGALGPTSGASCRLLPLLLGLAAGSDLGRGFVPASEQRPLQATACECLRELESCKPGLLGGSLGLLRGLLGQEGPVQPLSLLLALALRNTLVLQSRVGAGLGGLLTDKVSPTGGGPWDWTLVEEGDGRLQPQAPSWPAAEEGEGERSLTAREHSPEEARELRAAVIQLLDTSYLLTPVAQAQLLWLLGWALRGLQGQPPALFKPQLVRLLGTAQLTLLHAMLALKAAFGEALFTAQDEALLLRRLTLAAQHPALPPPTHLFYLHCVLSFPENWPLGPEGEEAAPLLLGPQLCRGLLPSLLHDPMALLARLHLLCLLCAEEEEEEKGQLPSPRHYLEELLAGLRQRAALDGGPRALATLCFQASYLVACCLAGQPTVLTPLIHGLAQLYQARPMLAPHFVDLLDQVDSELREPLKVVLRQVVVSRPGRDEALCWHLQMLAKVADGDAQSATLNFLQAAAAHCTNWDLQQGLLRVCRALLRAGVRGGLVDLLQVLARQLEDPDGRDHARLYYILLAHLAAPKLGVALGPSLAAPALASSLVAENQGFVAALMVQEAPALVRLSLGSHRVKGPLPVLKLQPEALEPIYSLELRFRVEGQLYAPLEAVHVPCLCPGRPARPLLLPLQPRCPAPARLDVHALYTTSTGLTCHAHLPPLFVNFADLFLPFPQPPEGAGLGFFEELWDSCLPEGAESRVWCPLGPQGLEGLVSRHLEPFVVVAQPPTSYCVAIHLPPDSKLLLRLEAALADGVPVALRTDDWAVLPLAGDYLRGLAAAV
Chain of UniProt Q9BQI0 (Q9BQI0 whole entry, looked up): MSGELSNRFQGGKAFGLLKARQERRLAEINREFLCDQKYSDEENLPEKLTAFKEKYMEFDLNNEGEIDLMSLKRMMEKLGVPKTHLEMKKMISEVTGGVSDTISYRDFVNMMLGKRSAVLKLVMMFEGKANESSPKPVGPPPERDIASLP
Chain of UniProt Q04771 (Q04771 whole entry, looked up): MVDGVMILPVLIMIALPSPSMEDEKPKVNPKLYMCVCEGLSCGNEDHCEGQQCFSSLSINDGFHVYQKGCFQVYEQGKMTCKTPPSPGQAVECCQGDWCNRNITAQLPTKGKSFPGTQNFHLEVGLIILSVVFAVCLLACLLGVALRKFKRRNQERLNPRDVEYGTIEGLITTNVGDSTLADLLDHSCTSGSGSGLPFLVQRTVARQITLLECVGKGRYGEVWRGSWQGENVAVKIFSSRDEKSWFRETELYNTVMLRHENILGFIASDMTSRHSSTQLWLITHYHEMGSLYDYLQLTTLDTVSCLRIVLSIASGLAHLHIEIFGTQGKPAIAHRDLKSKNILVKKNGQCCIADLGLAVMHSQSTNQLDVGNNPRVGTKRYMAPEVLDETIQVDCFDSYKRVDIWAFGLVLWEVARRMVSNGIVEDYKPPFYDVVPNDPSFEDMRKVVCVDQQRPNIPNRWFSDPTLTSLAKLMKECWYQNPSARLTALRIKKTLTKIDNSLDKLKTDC
Chain of UniProt Q9P1F3 (Q9P1F3 whole entry, looked up): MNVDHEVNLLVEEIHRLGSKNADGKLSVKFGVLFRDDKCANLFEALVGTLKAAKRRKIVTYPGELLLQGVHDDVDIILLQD

Compound in the first test: CC1=C2C(=CC=C1)N=C(N(C2=O)C3=CC=CC=C3C)CN4C=NC5=C(N=CN=C54)N
As to the kind of experiment: log2 fold change, soluble protein after heating vs DMSO (PISA); higher = thermal stabilisation; K562 lysate, 10 uM; active = over 0.2 and 3.5 SD of the protein, either way, in both replicates (recomputed). The gist of the method:
(§1)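 Thermal stability, expressed as log-two fold change relative to solvent controls, is given from duplicates. Crude K562 extract in PBS pH 7.4 with 1 mM MgCl2, at 1 mg/mL protein, was treated with 10 μM compound for 30 min and heated in aliquots for 3 min across 48°C-58°C. After pooling, adjustment to 0.5% NP-40 at 4°C and centrifugation at 21,000xg for 90 min, supernatant protein was measured by TMTpro 16plex LC-MS/MS with channel sums equalised.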
For the target ALKBH1 (UniProt Q13686), the log2 fold change is -0.036. Still for that read-out and setting: the result for AGTPBP1 (UniProt Q9UPW5) reads 0.051. As for ACLY isoform 2 (UniProt P53396), the log2 fold change was 0.023. Still for that read-out and setting: next, ARL8A (UniProt Q96BM9): -0.157; AP3D1 isoform 2 (UniProt O14617): -0.009; ARHGEF2 (UniProt V9GYF0): 0.098. On the same count and under the same terms, the result for ARFGAP1 (UniProt Q8N6T3) reads 0.149; that for ANP32E isoform 3 (UniProt Q9BTT0), 0.015. Same read-out and setting: next, ACYP2 (UniProt P14621): 0.011; ALDH18A1 isoform 2 (UniProt P54886): 0.229.

Turning to ANKRD44 isoform 2 (UniProt Q8N8A2), the log2 fold change is 0.019.

For AGPAT2 (UniProt O15120), the log2 fold change is -0.11. Same read-out and setting: the result for AGGF1 (UniProt Q8N302) reads 0.024; that for AMDHD2 isoform 3 (UniProt Q9Y303), 0.031. On the same count and under the same terms, next, AMDHD2 (UniProt Q9Y303): 0.039; AGPS (UniProt O00116): 0.035.

Compound in another test: Cc1sc2c(c1C)C(c1ccc(Cl)cc1)=N[C@@H](CC(=O)OC(C)(C)C)c1nnc(C)n1-2
Described as above. The gist of the method:
as §1
Regarding ALKBH1 (UniProt Q13686), the log2 fold change is -0.001. Still for that read-out and setting: the result for AGTPBP1 (UniProt Q9UPW5) reads -0.042. Same read-out and setting: next, ARL8A (UniProt Q96BM9): 0.093; ARHGEF2 (UniProt V9GYF0): 0.105. Same read-out and setting: the result for ARFGAP1 (UniProt Q8N6T3) reads -0.081; that for ANKRD30A (UniProt Q9BXX3), -0.03. As to ACVR1 (UniProt Q04771), the log2 fold change was -0.102. On the same count and under the same terms, next, AIF1L (UniProt Q9BQI0): 0.049. On the same count and under the same terms, the result for ALDH18A1 isoform 2 (UniProt P54886) reads -0.068; that for ABRACL (UniProt Q9P1F3), 0.054. In the case of AP5B1 (UniProt Q2VPB7), the log2 fold change is -0.044.

As to ALKBH7 (UniProt Q9BT30), the log2 fold change was -0.012. Take ANXA2 (UniProt H0YL33): the log2 fold change is -0.135. On to ALDH3A1 (UniProt P30838), for which the log2 fold change was -0.209. Regarding AMDHD2 isoform 3 (UniProt Q9Y303), the log2 fold change was 0.037.

In the case of AGPS (UniProt O00116), the log2 fold change was 0.019.

Compound in another test: c1ccc([C@@H]2C[C@H]2NC2CCNCC2)cc1
The description is as above. The gist of the method: as §1
As for ALKBH1 (UniProt Q13686), the log2 fold change is 0.051. Same read-out and setting: next, ACAT1, A0A5F9ZHJ0: -0.06; AGTPBP1 (UniProt Q9UPW5): 0.03. The same measure, in the same setting: next, ACLY isoform 2 (UniProt P53396): -0.325.

In the case of ARL8A (UniProt Q96BM9), the log2 fold change was 0.1. Same read-out and setting: the result for AP3D1 isoform 2 (UniProt O14617) reads 0.061; that for ARFGAP1 (UniProt Q8N6T3), -0.127; that for ANP32E isoform 3 (UniProt Q9BTT0), -0.39.

As to ANKRD30A (UniProt Q9BXX3), the log2 fold change was 0.064. The same measure, in the same setting: the result for ACVR1 (UniProt Q04771) reads -0.126.

For ACYP2 (UniProt P14621), the log2 fold change was 0.118. The same measure, in the same setting: the result for AIF1L (UniProt Q9BQI0) reads -0.022; that for ANKRD44 isoform 2 (UniProt Q8N8A2), -1 (active); that for ABRACL (UniProt Q9P1F3), 0.075. In the case of AGPAT2 (UniProt O15120), the log2 fold change was 0.034. Regarding ALG13 isoform 2 (UniProt Q9NP73), the log2 fold change is -0.109. The same measure, in the same setting: the result for AP5B1 (UniProt Q2VPB7) reads -0.003. The same measure, in the same setting: the result for ALKBH7 (UniProt Q9BT30) reads -0.014. Still for that read-out and setting: the result for ANXA2 (UniProt H0YL33) reads 0.466; that for ALDH3A1 (UniProt P30838), -0.339; that for AGGF1 (UniProt Q8N302), -0.149. On to AMDHD2 isoform 3 (UniProt Q9Y303), for which the log2 fold change was -0.043. Still for that read-out and setting: the result for AMDHD2 (UniProt Q9Y303) reads 0.095. Same read-out and setting: the result for AGPS (UniProt O00116) reads -0.006.

Compound in another test: C1=CC=C(C=C1)[C@H](COC2=CC3=C(C=C2)NC(=O)N3)NC(=O)C4=CC=CN(C4=O)CC5=CC(=C(C=C5)F)F
In words: log2 fold change, soluble protein after heating vs DMSO (PISA); higher = thermal stabilisation; K562 cells, 10 uM, 30 min; active = over 0.2 and 3.5 SD of the protein, either way, in both replicates (recomputed). The gist of the method:
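Quantification of soluble protein used TMTpro 16plex LC-MS/MS, with channel sums equalised. Samples were the supernatant after 21,000xg for 90 min of pooled aliquots from K562 cells (2×10^6 cells/mL) treated with 10 μM compound for 30 min, heated for 3 min over 48°C-58°C, and extracted in PBS with 0.5% NP-40 at 4°C. Values, from duplicates, describe thermal stability against control samples on a log2 fold-change scale.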
With ZCCHC9 (UniProt Q8N567), the log2 fold change is 0.173. Take ZWILCH (UniProt Q9H900): the log2 fold change was -0.077. Still for that read-out and setting: next, YWHAB (UniProt P31946): -0.024. On the same count and under the same terms, the result for ZBTB43 (UniProt O43298) reads -0.105; that for YWHAQ (UniProt P27348), -0.031. Regarding ZDHHC17 (UniProt Q8IUH5), the log2 fold change was 0.014. Consider ZNF609 (UniProt O15014), for which the log2 fold change was 0.035.

Consider ZFPL1 (UniProt O95159), for which the log2 fold change was 0.09. Still for that read-out and setting: next, ZMYM3 (UniProt Q14202): -0.03; ZNF622 (UniProt Q969S3): -0.028. Same read-out and setting: the result for ZNF239 (UniProt Q16600) reads -0.17; that for ZW10 (UniProt O43264), -0.044.

(Values after the supplement of paper PMC10849652.)
